40 molecules from PubChem BioAssay (NCATS) can be followed below.

Inconclusive results are not listed. Unmarked numbers belong to inactive results. Active and inactive are the calls of the source. Calls follow the shape of the dose curve; as a rule, active = well fitted inhibition curve with a large enough effect; inconclusive = small, poorly fitted or top-dose-only effect; inactive = no such curve, though single readings can be large or run the other way. Where a SMILES comes first, the peptide text is derived from it.
% is scaled to controls: 0 for no effect and ±100 for the full control effect; potency is read from the fitted curve at half-maximal effect.

The assay deals with Cytochrome P450 3A7 (Homo sapiens) (UniProt P24462). Nature of the assay: Cytochrome P450 family 3 subfamily A member 7 (CYP3A7) small molecule antagonists: luciferase biochemical qHTS assay (AID 1963596). Also: nearly all actives have a fitted effect of over 40% in size. Conditions: P450-Glo CYP3A7 enzyme luminescence, 1 h; series mostly up to 57.4 µM; activity change, negative = inhibition: at the top concentration. The source says: National Center for Advancing Translational Sciences [NCATS] Assay Overview: Cytochrome P450 (CYP) enzymes are membrane-bound hemeproteins that play a key role in metabolism of drugs and xenobiotics. The CYP3A subfamily is the most abundant, representing 30% of the total adult hepatic CYP content, whereas CYP3A7 is found predominantly in human fetal liver and accounts up to 50% of the total fetal hepatic CYP content. Testing the effect of chemicals on CYP isozymes is useful to minimize the adverse drug reactions and toxicities in the drug development process. Chemicals were tested for their effect on CYP enzyme activities by using P450-Glo (TM) screening systems (Promega Corporation, Madison, WI). These systems provide a luminescent method containing proluciferin substrates and are converted to luciferin products by CYP isozymes. The luciferin products formed are detected with a luciferin detection reagent, and the amount of light produced is proportional to CYP activity. P450-Glo (TM) CYP3A7 screening system (Catalog. No. V8812) was used to detect the compounds that interfere with CYP3A7 activity. The positive control compound used for CYP3A7 assay is ketoconazole (Sigma-Aldrich, St. Louis, MO).
Cytochrome P450 3A7 (Homo sapiens), sequence (P24462 whole entry, looked up): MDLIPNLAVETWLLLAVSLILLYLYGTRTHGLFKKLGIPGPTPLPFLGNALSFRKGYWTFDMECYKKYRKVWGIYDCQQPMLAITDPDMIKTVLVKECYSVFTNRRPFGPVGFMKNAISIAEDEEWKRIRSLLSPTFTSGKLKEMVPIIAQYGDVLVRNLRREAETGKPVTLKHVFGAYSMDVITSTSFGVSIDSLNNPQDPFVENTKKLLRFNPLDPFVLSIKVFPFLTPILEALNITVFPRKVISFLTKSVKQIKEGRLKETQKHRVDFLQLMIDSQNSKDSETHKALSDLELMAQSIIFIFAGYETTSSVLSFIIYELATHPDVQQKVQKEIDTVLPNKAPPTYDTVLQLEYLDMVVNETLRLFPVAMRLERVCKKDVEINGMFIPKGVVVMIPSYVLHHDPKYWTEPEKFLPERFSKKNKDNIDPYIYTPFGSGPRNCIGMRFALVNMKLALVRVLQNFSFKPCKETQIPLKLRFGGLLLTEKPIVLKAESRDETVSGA
Assay Protocol Summary: Two ul of enzyme-substrate mix was dispensed into medium binding white/solid 1536-well plates (Greiner Bio-One North America Inc., Monroe, NC) using a Flying Reagent Dispenser (FRD, Aurora Discovery, San Diego, CA). Compounds dissolved in DMSO, and positive control (ketoconazole) were transferred to the assay plates at 23 nl using a Pintool station (Wako, San Diego, CA). The assay plates were incubated at room temperature for 10 min. Then 2 ul of NADPH regeneration solution was added to each well of the assay plates using an FRD and incubated at room temperature for 1 h. The reaction was stopped by adding 4 ul of detection reagent using an FRD and after 20 min incubation at room temperature the luminescence signal was measured using a ViewLux plate reader (Perkin Elmer, Shelton, CT). Data were expressed as relative luminescence units.
Turning to `C[C@@H](N)c1ccc(C(=O)Nc2ccnc3[nH]ccc23)cc1`, the “activity change, negative = inhibition” value is -21.9%.
The same measure, in the same setting: the figure for `COc1cc(OC)cc(OC)c1` is 1.4%; for `COc1cc(S(N)(=O)=O)cc(C(=O)O)c1OC` it is -4.87%.
On the same count and under the same terms, to `CC1CC(OC(=O)C(O)c2ccccc2)CC(C)(C)N1C` (stereo not given) belongs 2.46%; to `CC(C)(CO)[C@@H](O)C(=O)NCCCO`, -8.82%.
On the same count and under the same terms, the figure for `O=c1[nH]c2ccccc2c(=O)n1CCCl` is -10.2%; for `CCCCCCCC/C=C\CCCCCCCCN` it is 13.8%.
As for `NS(=O)(=O)c1cc(Cl)c(Cl)c(S(N)(=O)=O)c1`, the “activity change, negative = inhibition” value is -16.4%.
The same measure, in the same setting: to `CC(C)c1cc2c(N3CCN(C4=NCC(C)(C)S4)CC3)ncnc2s1` belongs 0%.
On to `On1ncc(C2CCNCC2)c1-c1cccc(-c2ccccc2)c1`, for which the “activity change, negative = inhibition” value is -25.3%.
On the same count and under the same terms, to `C[N+](C)(C)CCCCCC[N+](C)(C)C` belongs 6.34%.
Regarding `CNC1CCN(C(Cc2cccc(-c3ccncc3)c2)C(=O)c2sc3c(F)ccc(F)c3c2Cl)CC1` (stereo not given), the Potency was 2.39 µM (active).
In the case of `COc1ccc([C@@H]2CC(=O)c3c(O)cc(O[C@@H]4O[C@H](CO[C@@H]5O[C@@H](C)[C@H](O)[C@@H](O)[C@@H]5O)[C@@H](O)[C@H](O)[C@@H]4O)cc3O2)cc1O`, the “activity change, negative = inhibition” value was -12.6%.
Still for that read-out and setting: to `COc1ccccc1NC(=O)Cc1c(C(=O)O)[nH]c2ccc(Cl)cc12` belongs 16.2%.
For `O=S(=O)(Cc1ccccc1)Nc1ccc(-c2ccc3c(cnn3-c3ccc(F)cc3)c2)c(C(F)(F)F)c1`, the Potency was 12 µM (active).
For `CC(NC(=O)C(=O)Nc1c2c(nn1-c1ccccc1)CSC2)c1ccccc1` (stereo not given), the “activity change, negative = inhibition” value is -17.8%.
The same measure, in the same setting: to `CC[C@H]1OC(=O)C[C@@H](O)[C@H](C)[C@@H](O[C@@H]2O[C@H](C)[C@@H](O)[C@H](N(C)C)[C@H]2O)[C@@H](CCN2C[C@H](C)C[C@H](C)C2)C[C@@H](C)C(=O)/C=C/C(C)=C/[C@@H]1CO[C@@H]1O[C@H](C)[C@@H](O)[C@@H](OC)[C@H]1OC` belongs -1.65%.
Take `Nc1nc(=O)n([C@@H]2CS[C@H](CO)O2)cc1F`: the “activity change, negative = inhibition” value is 3.71%.
Still for that read-out and setting: the figure for `C[C@H]1O[C@@H](O[C@H]2[C@@H](O)C[C@H](O[C@H]3[C@@H](O)C[C@H](O[C@H]4CC[C@@]5(C)[C@H](CC[C@@H]6[C@@H]5C[C@@H](O)[C@]5(C)[C@@H](C7=CC(=O)OC7)CC[C@]65O)C4)O[C@@H]3C)O[C@@H]2C)C[C@H](O)[C@@H]1O` is -2.02%; for `Cc1cccc(C)c1NC(=O)CC12CCCN1CCC2` it is 2.05%; for `CCCc1ncc(C[n+]2ccccc2C)c(N)n1` it is -2.23%.
For `Cc1cnc(Nc2ccc(N3CCN(C)CC3)cc2)nc1Nc1cccc(S(=O)(=O)NC(C)(C)C)c1`, the “activity change, negative = inhibition” value is 0%.
Take `O=C(NCC(=O)N1CCCC1)Nc1ccc2cnccc2c1`: the “activity change, negative = inhibition” value was 12%.
Same read-out and setting: the figure for `COc1ccc(-n2c(SCC#N)nc3sc4c(c3c2=O)CCCC4)cc1` is 14.6%; for `Cc1ccc(S(=O)(=O)N2CCc3cc(C(=O)Nc4ccc(C(F)(F)F)cc4)ccc32)cc1` it is -19.4%.
Regarding `CCCNC(C)C(=O)Nc1ccccc1C` (stereo not given), the Potency entry was “inactive”.
In the case of `Cn1ncc(Cl)c1-c1cc(C(=O)NC(CN)Cc2ccc(F)c(F)c2)oc1Cl` (stereo not given), the “activity change, negative = inhibition” value was 0%.
As to `C=CC(=O)Nc1cccc(Nc2nc(Nc3ccc(N4CCN(C(C)=O)CC4)cc3OC)ncc2C(F)(F)F)c1`, the “activity change, negative = inhibition” value was 0.0153%.
With `CC(=O)N[C@@H](CO)C(=O)N[C@@H](CC(=O)O)C(=O)N[C@@H](CCCCN)C(=O)N1CCC[C@H]1C(=O)O` (Ac-SDKP-OH), the “activity change, negative = inhibition” value is 2.38%.
The same measure, in the same setting: the figure for `COc1ccccc1N1CCN(CC(O)COc2cc(OC)c(OC)c(OC)c2)CC1` (stereo not given) is -13.2%.
Still for that read-out and setting: to `Cc1ccc(S(=O)(=O)N[C@@H]2CCCC[C@H]2O)cc1` belongs -7.75%; to `CC(C)Cn1cnc2c1c(=O)n(C)c(=O)n2C`, 7.83%.
Regarding `Cc1ccc2c(n1)Oc1ccc(C(C)C(=O)OCC(=O)N(C)C)cc1C2` (stereo not given), the “activity change, negative = inhibition” value is -7.19%.
On to `CC(C)(C)c1ccc(C(=O)CCCCl)cc1`, for which the “activity change, negative = inhibition” value was -11%.
On the same count and under the same terms, to `CCCN[C@H]1CCc2nc(N)sc2C1` belongs 31.4%.
As for `CC(C)(Oc1ccc(C2CC2(Cl)Cl)cc1)C(=O)O` (stereo not given), the Potency entry is “inactive”.
Turning to `Cc1cccc(-c2nn3c(c2-c2ccnc4ccc(C(N)=O)cc24)CCC3)n1`, the “activity change, negative = inhibition” value is 4.09%.
Still for that read-out and setting: to `O=C1O[C@H](CO)[C@@H](O)[C@H](O)[C@H]1O` belongs 7.77%; to `CCn1c2ccccc2c2cc(Nc3ccnc(NCCCN4CCOCC4)n3)ccc21`, 4.14%; to `C[N+](C)(C)CC(=O)O`, 7.84%.
